About 14,000 (4.5%) of roughly 310,000 compounds showed an effect of 50% or more. The effect is printed as a negative number. The sample as a whole holds a higher share of strong results than the screen did.
What follows are molecules tested against human ether-à-go-go-related gene (hERG) potassium channel (human, UniProt Q12809) (assay: primary screen, population patch clamp on CHO cells stably expressing hERG; higher = less effect of the substance).
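Also: peak tail current of the secondary pulse compared with the same well before compound.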

Sequence of human ether-à-go-go-related gene (hERG) potassium channel (Q12809 whole entry, looked up): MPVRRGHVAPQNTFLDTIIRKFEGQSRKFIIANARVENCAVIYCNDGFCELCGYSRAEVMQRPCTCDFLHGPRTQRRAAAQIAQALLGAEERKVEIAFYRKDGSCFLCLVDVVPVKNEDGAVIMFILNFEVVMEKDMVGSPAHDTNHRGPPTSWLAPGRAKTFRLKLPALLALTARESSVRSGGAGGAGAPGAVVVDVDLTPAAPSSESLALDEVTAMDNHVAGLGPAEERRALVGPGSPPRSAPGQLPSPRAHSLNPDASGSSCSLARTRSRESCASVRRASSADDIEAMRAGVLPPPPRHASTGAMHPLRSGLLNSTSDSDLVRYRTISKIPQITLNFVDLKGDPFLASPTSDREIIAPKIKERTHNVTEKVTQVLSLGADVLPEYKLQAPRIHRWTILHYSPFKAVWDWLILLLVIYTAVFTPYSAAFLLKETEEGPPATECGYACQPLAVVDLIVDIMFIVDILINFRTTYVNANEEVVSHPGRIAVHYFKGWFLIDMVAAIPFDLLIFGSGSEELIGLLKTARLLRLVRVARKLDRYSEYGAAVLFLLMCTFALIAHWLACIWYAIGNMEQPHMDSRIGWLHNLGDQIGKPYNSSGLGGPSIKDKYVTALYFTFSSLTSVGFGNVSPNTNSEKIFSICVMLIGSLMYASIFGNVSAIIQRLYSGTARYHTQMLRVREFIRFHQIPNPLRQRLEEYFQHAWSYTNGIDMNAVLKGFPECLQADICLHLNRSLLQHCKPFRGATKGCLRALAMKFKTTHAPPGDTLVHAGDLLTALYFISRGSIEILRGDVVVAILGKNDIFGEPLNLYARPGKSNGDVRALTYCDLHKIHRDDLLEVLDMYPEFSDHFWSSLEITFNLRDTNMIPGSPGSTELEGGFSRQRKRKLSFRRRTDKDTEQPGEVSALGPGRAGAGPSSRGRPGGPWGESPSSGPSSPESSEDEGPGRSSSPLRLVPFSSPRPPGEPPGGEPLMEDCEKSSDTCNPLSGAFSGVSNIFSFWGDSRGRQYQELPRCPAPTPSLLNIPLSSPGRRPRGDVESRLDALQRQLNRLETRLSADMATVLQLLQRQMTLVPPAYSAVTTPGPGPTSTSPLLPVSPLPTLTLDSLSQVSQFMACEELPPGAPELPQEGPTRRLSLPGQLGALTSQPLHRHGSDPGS

First: O=c1[nH]c(O)c(N=Nc2ccc3c(c2)OCCO3)c(=O)[nH]1
Second: O=C(O)CCC(=O)N1CCOc2ccc(Cl)cc21
The “hERG current change (%, negative = inhibition) at 10uM” value of the first is higher: 14.2% for the first, 2.92% for the second.

Going from CC(=O)N1c2ccc(N=Cc3cc(Br)cc(Br)c3O)cc2CC1C (stereo not drawn) to CC(=O)OC1N=C(c2ccccc2Cl)c2cc(Br)ccc2NC1=O (stereo not drawn), the “hERG current change (%, negative = inhibition) at 10uM” value falls from 2.6% to -40.3%.

Going from Cc1ccc(CN2C(=O)/C(=C\c3ccc(C(=O)NCc4cccnc4)cc3)Oc3ccccc32)cc1 to Cc1cccc(NC(=O)c2ccc3c(c2)C(=O)N(c2ccccc2C)C3=O)n1, the “hERG current change (%, negative = inhibition) at 10uM” value falls from 12.9% to -10.5%.

First: O=C(NNc1ccccn1)C(=O)NNS(=O)(=O)c1ccc(F)cc1
Second: O=C(O)c1ccccc1NS(=O)(=O)c1ccc2c3c(cccc13)C(=O)N2
The “hERG current change (%, negative = inhibition) at 10uM” value of the first is lower: 12.5% for the first, 16.1% for the second.

First: Cn1c(=O)c2nc(-c3ccccc3)oc2c2ccccc21
Second: O=C1Nc2ccc(Br)cc2C(c2ccccc2)=NC1O (stereo not drawn)
The “hERG current change (%, negative = inhibition) at 10uM” value of the first is lower: -1.46% for the first, 13.1% for the second.

First: N#Cc1c(-c2ccccc2)nc(SCC(=O)Nc2ccc(OC(F)(F)Cl)cc2)[nH]c1=O
Second: CC(=O)OC1N=C(c2ccccc2)c2cc(Br)ccc2NC1=O (stereo not drawn)
The “hERG current change (%, negative = inhibition) at 10uM” value of the first is higher: 28.5% for the first, -10.2% for the second.

Going from CN(C)C(=S)Nc1ccc2ccccc2c1 to CN(C)C(CNC(=O)c1ccc2ccccc2n1)c1ccccc1 (stereo not drawn), the “hERG current change (%, negative = inhibition) at 10uM” value falls from 11.2% to 11.1%.

Compared with CC1Cc2ccccc2N1C(=O)CN1CCC(n2nnc3cc(C(F)(F)F)ccc32)CC1 (stereo not drawn), COC(=O)c1ccccc1NC(=O)CN1CCC(n2nnc3cc(C(F)(F)F)ccc32)CC1 is higher in “hERG current change (%, negative = inhibition) at 10uM” value: -67.2% for the first, -6.14% for the second.

Compared with Cc1nc2cc(C(F)(F)F)ccc2n1C1CCN(C(=O)N2CCOCC2)CC1, Cc1nc2cc(C(F)(F)F)ccc2n1C1CCN(CC(=O)N2CCOCC2)CC1 is higher in “hERG current change (%, negative = inhibition) at 10uM” value: -55.7% for the first, -44.4% for the second.

First: COCCNC(=O)CN1CCC(n2c(C)nc3cc(C(F)(F)F)ccc32)CC1
Second: C=CCNC(=O)CN1CCC(n2c(C)nc3cc(C(F)(F)F)ccc32)CC1
The “hERG current change (%, negative = inhibition) at 10uM” value of the first is higher: -25.6% for the first, -62.1% for the second.

Compared with COCC(=O)N1CCC(n2nnc3cc(C(F)(F)F)ccc32)CC1, C=CCNC(=O)CN1CCC(n2nnc3cc(C(F)(F)F)ccc32)CC1 is lower in “hERG current change (%, negative = inhibition) at 10uM” value: -22% for the first, -50.7% for the second.

Going from Cc1nc2cc(C(F)(F)F)ccc2n1C1CCN(CC(=O)NC(C)(C)C)CC1 to Cc1nc2cc(C(F)(F)F)ccc2n1C1CCN(CC(=O)N2CCCC2)CC1, the “hERG current change (%, negative = inhibition) at 10uM” value rises from -19.4% to -13.1%.

First: O=C(CN1CCC(n2nnc3cc(C(F)(F)F)ccc32)CC1)NNC(=O)c1ccco1
Second: Cc1cc(NC(=O)CN2CCC(n3nnc4cc(C(F)(F)F)ccc43)CC2)no1
The “hERG current change (%, negative = inhibition) at 10uM” value of the first is higher: -24.6% for the first, -50% for the second.

Going from CC1=C(C#N)C(NC(=O)C(C)(C)C)(C(F)(F)F)C(=O)N1 (stereo not drawn) to CCC(NC(=O)Nc1ncccc1C)(C(F)(F)F)C(F)(F)F, the “hERG current change (%, negative = inhibition) at 10uM” value falls from 1.3% to -3.33%.

Going from CC1CCN(CCCNC(=O)CCCNC(=O)Cn2cnc3sc4c(c3c2=O)CCCC4)CC1 to Cc1ccc(C(=O)NCCNC(=O)CN2CCCC2)cc1, the “hERG current change (%, negative = inhibition) at 10uM” value falls from 12.3% to 5.16%.

Going from Cc1ccc(NC(=O)NCCCl)cc1S(=O)(=O)N1CCOCC1 to Cc1cccc(OCCNc2cc(N3CCOCC3)ccc2[N+](=O)[O-])c1, the “hERG current change (%, negative = inhibition) at 10uM” value falls from 1.99% to -12.8%.

Compared with COc1ccc2cc3cc(C(=O)N4CCN(c5ccccc5)CC4)oc3nc2c1, O=C(CCN1C(=O)COc2ccccc21)N1CCN(c2ccccc2)CC1 is lower in “hERG current change (%, negative = inhibition) at 10uM” value: 13.2% for the first, -15% for the second.

First: CN(C)CCC1Sc2ccccc2Oc2ccccc21.O=C(O)C(=O)O (stereo not drawn)
Second: CN(C)CCCC1Sc2ccccc2Sc2ccccc21.O=C(O)C(=O)O (stereo not drawn)
The “hERG current change (%, negative = inhibition) at 10uM” value of the first is higher: -24.8% for the first, -56.1% for the second.

First: CC1c2ccccc2SC(CCCN(C)C)c2ccccc21.O=C(O)/C=C\C(=O)O (stereo not drawn)
Second: COc1cc2c(=O)n(Cc3ccccc3)c(=O)n(CC(=O)NCCc3ccccc3)c2cc1OC
The “hERG current change (%, negative = inhibition) at 10uM” value of the first is lower: -19.2% for the first, 0.36% for the second.

Compared with Cc1nc2scc(C)n2c(=O)c1S(=O)(=O)N1CCN(c2ccc([N+](=O)[O-])cc2)CC1, Cc1cc(/C=C2\SC(=O)N(C)C2=O)c(C)n1-c1ccc(S(N)(=O)=O)cc1 is higher in “hERG current change (%, negative = inhibition) at 10uM” value: -12% for the first, 13.3% for the second.

Going from CCN(CC)c1ccc(NC(=O)CSc2nnc(N)s2)cc1C to Cc1cc(NC(=O)CN(C)S(=O)(=O)c2ccc(-c3ccc(=O)[nH]n3)s2)ccc1Br, the “hERG current change (%, negative = inhibition) at 10uM” value rises from 2.78% to 7.95%.

First: COC(C/C=C\C(=O)[C@H](C)OCc1ccccc1)OC
Second: COC(=O)c1ccc(COc2cccc3c2OC(C)(C)C3)cc1
The “hERG current change (%, negative = inhibition) at 10uM” value of the first is lower: 9.66% for the first, 28.7% for the second.

Compared with O=C(CCC1CCCCC1)NCCN1C2=NC[C@H](Cc3ccc(O)cc3)N2C[C@H]1Cc1ccc(O)cc1, O=C(CCC1CCCCC1)NCCN1C2=NC[C@H](Cc3ccccc3)N2C[C@H]1Cc1ccc(O)cc1 is lower in “hERG current change (%, negative = inhibition) at 10uM” value: -4.37% for the first, -42% for the second.

Going from COc1ccc(C[C@H]2CN3C(=NC[C@H]3Cc3ccccc3)N2CCNC(=O)CCC2CCCCC2)cc1 to COc1ccc(C[C@H]2CN3C(=NC[C@@H]3Cc3ccccc3)N2CCNC(=O)CCC2CCCCC2)cc1, the “hERG current change (%, negative = inhibition) at 10uM” value falls from -71.9% to -73.7%.

First: O=C(CCC1CCCCC1)NCCN1C2=NC[C@@H](Cc3ccccc3)N2C[C@H]1Cc1ccc(O)cc1
Second: COc1ccc(CN2C(=O)CN(C3CCCCCC3)C(=O)C2c2ccc(F)cc2)cc1 (stereo not drawn)
The “hERG current change (%, negative = inhibition) at 10uM” value of the first is lower: -69.3% for the first, 3.27% for the second.

First: CCOC(=O)c1ccc(NC(=O)c2ccnn2C)cc1
Second: CCOC(=O)C1=C(COC(=O)c2cccnc2Cl)NC(=O)NC1C (stereo not drawn)
The “hERG current change (%, negative = inhibition) at 10uM” value of the first is lower: 4.61% for the first, 6.19% for the second.

First: CC(OC(=O)c1nc(-c2ccccc2)n(-c2ccccc2)n1)C(=O)Nc1cc(Cl)cc(Cl)c1 (stereo not drawn)
Second: Cc1ccccc1-c1nc(P(=O)(c2ccccc2)c2ccccc2)c(N2CCOCC2)o1
The “hERG current change (%, negative = inhibition) at 10uM” value of the first is higher: -6.35% for the first, -19.5% for the second.

First: O=C1Nc2ccc(Br)cc2C(c2ccc(Cl)cc2)=NC1O (stereo not drawn)
Second: CC(=O)OC1N=C(c2ccc(Cl)cc2)c2cc(Br)ccc2NC1=O (stereo not drawn)
The “hERG current change (%, negative = inhibition) at 10uM” value of the first is lower: -56.5% for the first, -55% for the second.

First: O=C1Nc2ccc(Br)cc2C(c2ccccc2Cl)=NC1O (stereo not drawn)
Second: Fc1cccc(Cl)c1-c1nnc2ccc3ccccc3n12
The “hERG current change (%, negative = inhibition) at 10uM” value of the first is lower: -48.6% for the first, 10.3% for the second.

First: CC(Nc1ncnc2sccc12)c1ccccc1 (stereo not drawn)
Second: CC1(C)Cc2cccc(OCC(O)CNCc3ccccn3)c2O1.Cl (stereo not drawn)
The “hERG current change (%, negative = inhibition) at 10uM” value of the first is lower: -29.8% for the first, -25.1% for the second.

Compared with C#CCOCCOCCOCCNc1nc(N2CCN(C(=O)[C@H](C(C)C)n3cc(CCO)nn3)CC2)nc(N2CCN(C(=O)[C@H](C(C)C)n3cc(CCO)nn3)CC2)n1, Cc1ccc(C)c(N2CCN(C(=O)CCC(=O)N3CCOc4ccc(Cl)cc43)CC2)c1 is lower in “hERG current change (%, negative = inhibition) at 10uM” value: 2.97% for the first, -18.9% for the second.

First: COc1ccc(CNCC(O)COc2cccc3c2OC(C)(C)C3)cc1.Cl (stereo not drawn)
Second: COc1ccc(CNCC(O)COc2ccc(C)cc2[N+](=O)[O-])cc1 (stereo not drawn)
The “hERG current change (%, negative = inhibition) at 10uM” value of the first is higher: -60.5% for the first, -71.2% for the second.

Going from COc1ccc(OCCOCCOc2ccc(C)cc2[N+](=O)[O-])cc1 to Cc1ccc([N+](=O)[O-])c(OCC(O)CNC(C)(C)C)c1.Cl (stereo not drawn), the “hERG current change (%, negative = inhibition) at 10uM” value rises from -22.4% to 3.01%.

Going from O=C(CSc1nnc(-c2cccnc2)o1)N1CCCCC1 to O=C(CCN1C(=O)COc2ccccc21)N1CCCCC1, the “hERG current change (%, negative = inhibition) at 10uM” value falls from 9.4% to -6.49%.

First: CC(C)C(NC(=O)C1CCCCC1)C(=O)NCc1ccccn1 (stereo not drawn)
Second: Cc1ccc2c(c1)N(C(=O)CCC(=O)N1CCN(c3ccccn3)CC1)CC(C)O2 (stereo not drawn)
The “hERG current change (%, negative = inhibition) at 10uM” value of the first is higher: 9.17% for the first, -46.1% for the second.

First: CC(C)CC1C(C#N)=C(N)SC(N)=C1C#N
Second: CCOC(=O)C1=C(COC(=O)c2ccc(C)s2)NC(=O)NC1C (stereo not drawn)
The “hERG current change (%, negative = inhibition) at 10uM” value of the first is higher: 15.9% for the first, -5.32% for the second.

First: CCOc1ccc(N(C)S(=O)(=O)c2ccc(-c3ccc(=O)[nH]n3)s2)cc1
Second: Cc1ccc(N(C)S(=O)(=O)c2ccc(-c3ccc(=O)[nH]n3)s2)cc1C
The “hERG current change (%, negative = inhibition) at 10uM” value of the first is lower: -15.6% for the first, 13.7% for the second.

First: Cc1cccc(C)c1NC(=O)CN(C)S(=O)(=O)c1ccc(-c2ccc(=O)[nH]n2)s1
Second: CCc1cccc(C)c1NC(=O)CN(C)S(=O)(=O)c1ccc(-c2ccc(=O)[nH]n2)s1
The “hERG current change (%, negative = inhibition) at 10uM” value of the first is higher: -51.7% for the first, -55.3% for the second.

First: Cc1cccc2sc(NC(=O)CN(C)S(=O)(=O)c3ccc(Br)s3)nc12
Second: Cc1ccc2c(c1)N(C(=O)CCC(=O)N1CCN(c3cccc(C)c3C)CC1)CCO2
The “hERG current change (%, negative = inhibition) at 10uM” value of the first is higher: -2.49% for the first, -18.7% for the second.

Compared with COc1cc(OC)cc(C(=O)N[C@H](C(=O)OCC(=O)Nc2ccc(F)c(F)c2)C(C)C)c1, COc1cccc(-c2cc(C(F)(F)F)nc(NCc3ccco3)n2)c1 is higher in “hERG current change (%, negative = inhibition) at 10uM” value: -8.85% for the first, 18.8% for the second.

First: O=C(CCN1C(=O)COc2ccccc21)N1CCN(c2ccccn2)CC1
Second: O=C(CCC(=O)N1CCOc2ccc(Cl)cc21)N1CCN(c2ccccn2)CC1
The “hERG current change (%, negative = inhibition) at 10uM” value of the first is lower: -69.3% for the first, -57.5% for the second.

Compared with Cc1ccc2c(c1)N(C(=O)CCC(=O)N1CCN(c3ccccn3)CC1)CCO2, CCOC(=O)C1=C(COC(=O)c2ncc(Cl)c(Cl)c2Cl)NC(=O)NC1C (stereo not drawn) is lower in “hERG current change (%, negative = inhibition) at 10uM” value: -52.2% for the first, -60.6% for the second.
